High-throughput results (PubChem BioAssay)
Pf Dd2 inh = qHTS Primary assay for Inhibitors of Plasmodium falciparum Dd2 growth in vitro; P. falciparum Dd2 growth, SYBR Green, 72 h; Potency, µM (highest dose often 28.9 µM), most hits filed as inhibitors; 120,000 compounds, 4.3% hits; active = well fitted inhibition curve with a large enough effect; also: nearly all actives have a fitted effect of over 65% in size
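Infected erythrocytes (Dd2, 0.3% parasitemia, 2.5% hematocrit final) are added to compound in RPMI-1640/Albumax II medium, grown 72 h at 37C in low oxygen, then lysed with saponin/Triton-X containing SYBR Green and read by fluorescence.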
Each line names hits and unclear results; the compound was inactive in the other large screens. This is one part of a sample in which hits are shown more often than they occur.

COc1cccc(NC(=O)c2sc3nc(C)c(C(=O)Nc4ccc(C)cc4C)c(-c4ccc(C)o4)c3c2N)c1	Pf Dd2 inh 11µM
COc1ccc(C(=O)N[C@@H]2CCC[C@@H]2C(=O)NCCc2cccs2)cn1	none
Cc1cccc(NC(=O)CSc2nc3ccccc3c3nc(CCn4cncc4C)nn23)c1	Pf Dd2 inh 10µM
COCC(=O)N1CCCC(C(=O)NCc2ccc3nsnc3c2)C1 (stereo not drawn)	none
COCc1ccc2c(c1)c(OC(C)(C)C(=O)NCc1cnccn1)nn2Cc1cccc(OC)c1	none
CCc1ccc(NC(=O)COc2ccc(-c3nnc4n3CCCC4)cc2)cc1	Pf Dd2 inh 4µM
Cc1cc(C)cc(-c2ccc(C=O)cc2)c1	none
CCCNC(=O)NCC(=O)N1CCCCCCNC(=O)CC1c1ccccc1 (stereo not drawn)	none
O=C(CC1C(=O)NCCN1Cc1ccccc1)NCc1nc(C2CC2)no1 (stereo not drawn)	none
C=CCC1(CO)CCCN(CCS(=O)(=O)c2ccccc2)C1 (stereo not drawn)	none
CC1CCC(NC(=O)c2ccc3c(c2)N(Cc2ccccc2F)C(=O)c2ccccc2S3(=O)=O)CC1 (stereo not drawn)	none
COCCNC(=O)C(NC(=O)c1ccc(F)cc1)C1CCN(C(=O)C2CC2)CC1 (stereo not drawn)	none
CCN(CC)CCOC(=O)c1ccc(NC(=O)c2cc3c(=O)n(CC)c4ccccc4c3s2)cc1	Pf Dd2 inh 0.79µM
COc1ccc(CCC(=O)N2CCC(C(=O)N3CCCCCCNC(=O)CC3)CC2)cc1	none
c1cc(Cn2ccc3c(N4CCOCC4)nc(-c4ccc5cn[nH]c5c4)cc32)ccn1	none
CCCCOc1ccc(CNC(=O)c2ccc(-c3nc(CN4CCc5ccccc54)c(C)o3)cc2)cc1	none
COc1ccc(NC(=O)CN2CCN(CC(=O)Nc3ccccc3F)CC2)c(OC)c1	none
O=C(CSc1nc(=O)[nH]c2c1CCCC2)NCc1ccccc1	none
COCCNC(=O)[C@@H]1C[C@@H](O)CN1C1CCN(C(=O)C2(c3ccccc3)CC2)CC1	none
O=C(c1ccc2c(c1)N(C(=O)C1CC1)CC2)N1CCCC1	none
CCOc1ccccc1C(=O)N1CCC[C@H]1c1nc(-c2ccccc2)no1	none
CN(C)c1nccnc1OC1CCN(C(=O)c2ccncc2)C1 (stereo not drawn)	none
O=C(NC1CCCCC1)N1CC(c2nnc(-c3ccncc3)o2)C2(CCOCC2)C1 (stereo not drawn)	none
O=C(c1ccoc1)N1C[C@@H](CO)[C@H](c2ccncc2)C1	none
Cc1cccc(C(=O)N2CC3CC(C2)[C@H]2CCCC(=O)N2C3)c1 (stereo partly drawn)	none
Cc1cc(C)c([S+](=O)([O-])c2nnn3c2nc(NCc2ccncc2)c2ccccc23)c(C)c1	Pf Dd2 inh 2.24µM
O=C(C[C@@H]1C[C@H]2O[C@H](CNC3CCNCC3)[C@@H](O)[C@H]2O1)N1CCC(F)(F)C1	none
O=C(CCS(=O)(=O)c1cc(Br)cc2c1N(C(=O)C1CC1)CC2)N1CCN(c2ccc(F)cc2)CC1	Pf Dd2 inh 7.94µM
Cc1n[nH]c(C)c1CCCn1ccnc1-c1cnc[nH]1	none
Cc1ccc(C2(O)CCN(c3cc(C(F)(F)F)ccn3)CC2)nc1	none
CCOCc1nc(C2CCCN(C(=O)CCc3ccccc3)C2)no1 (stereo not drawn)	none
O=C(CN1C(=O)CCSc2ccccc21)Nc1ccccc1F	none
CC(C)N1C(=O)OCC12CCN(Cc1cccnc1)C2 (stereo not drawn)	none
COc1ccc(NC(=O)c2nnn(-c3ccc(C(C)C)cc3)c2C)c(OC)c1	none
CC1CCCN(C(=O)c2ccc(CSc3nc4ccncc4n3Cc3ccccc3)cc2)C1 (stereo not drawn)	Pf Dd2 inh 11µM
CN(C)c1ccc(CNC(=O)c2ccc3nc(Cc4ccccc4)oc3c2)cc1	none
CCC(C)NC(=O)c1ccc2c(c1)N(Cc1ccccc1)C(=O)c1ccccc1S2 (stereo not drawn)	none
Cc1cc(C(F)(F)F)nn1CC(=O)N1CCCC(c2[nH]ccc2C(N)=O)C1 (stereo not drawn)	none
COc1cccc(CN2CCCn3nc(C)c(-c4cnccc4C)c32)c1	none
Cc1ccc(NC(=O)Cn2nc3c(cc2=O)CCCCC3)c(C)c1	none
CC(C)NC(=O)Cc1csc2nc(-c3ccccc3)cn12	none
Cc1noc(-c2ccn3c(CNC(=O)c4ccccc4F)nnc3c2)n1	none
CNC1CCc2cc(OC)c(OC)cc21 (stereo not drawn)	none
CC(C)NC(=O)C[C@@H]1c2nc(NC(=O)C3CCCCC3)sc2C[C@@H]2[C@](C)(CO)[C@H](O)CC[C@]21C	Pf Dd2 inh 10µM
CCOc1ccc(NC(=O)Cn2nc(Cc3cccnc3)c3ccccc3c2=O)cc1	none
Cc1ccc(C)c(N2CCN(S(=O)(=O)c3cc(Br)cc4c3N(C(=O)C3CC3)CC4)CC2)c1	none
CCC(=O)NCC1c2cc(OC)c(OC)cc2CCN1C(=O)Nc1cccc(C)c1 (stereo not drawn)	none
CCN1C(=O)C2CC3(CCN(C(=O)NCCc4ccccc4)CC3)CN2C1=O (stereo not drawn)	none
COc1cccc(-c2cn3c(n2)sc2cc(C(=O)NC4CCCCC4)ccc23)c1	none
CN1CCC(Oc2nccnc2N2CCc3ccccc32)C1 (stereo not drawn)	Pf Dd2 inh 2.82µM
Fc1ccc(-c2cnc([C@@H]3COCCN3Cc3csnn3)[nH]2)cc1	none
